# Paper PMC7862700, “An all-to-all approach to the identification of sequence-specific readers for epigenetic DNA modifications on cytosine”
# Columns and labels:
# Assay in all cases: DAPPL (digital affinity profiling via proximity ligation, sequencing); 10 mM Tris-HCl pH 7.5, 50 mM NaCl, 1 mM DTT, 4% glycerol, room temperature, 30 min; GST-TFs on glutathione beads, 16-mer random dsDNA library, 0.1% formaldehyde crosslink after washing; high values mean tight binding
# FLI1 = target: T1, FLI1 (Homo sapiens, UniProt Q01543 1-452); settings: protein: recombinant; tags: N-terminal GST; dsDNA, one strand shown
# T1 sequence: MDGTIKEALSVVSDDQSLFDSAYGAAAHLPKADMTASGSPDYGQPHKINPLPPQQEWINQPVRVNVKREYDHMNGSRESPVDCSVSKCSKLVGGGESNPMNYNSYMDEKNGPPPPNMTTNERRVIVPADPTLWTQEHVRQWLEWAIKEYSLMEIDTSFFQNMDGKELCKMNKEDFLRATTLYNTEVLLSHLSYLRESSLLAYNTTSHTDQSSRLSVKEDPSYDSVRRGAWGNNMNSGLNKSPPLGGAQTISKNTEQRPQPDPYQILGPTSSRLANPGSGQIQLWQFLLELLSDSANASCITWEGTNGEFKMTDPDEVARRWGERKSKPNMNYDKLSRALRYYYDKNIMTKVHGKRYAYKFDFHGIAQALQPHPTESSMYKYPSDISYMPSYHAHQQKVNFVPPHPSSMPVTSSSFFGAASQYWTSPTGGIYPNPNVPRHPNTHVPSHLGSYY
# How it was run: (§1)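 Human transcription factors carrying a GST fusion were produced in yeast, bound to glutathione beads, tagged with DNA barcodes and pooled together with a tag-only sample. Each pool was held with 200 nmole of a random double-stranded 16-mer DNA library in Tris/NaCl/DTT/glycerol buffer for 30 min at room temperature, then washed, crosslinked in 0.1% formaldehyde, proximity-ligated with BsaI/T4 ligase (1 h, 37 °C), PCR-amplified and sequenced on an Illumina NextSeq500. Binding signal is the read frequency of each hexamer for a given factor divided by its frequency in the tag-only sample.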
# ELK1 = target: T2, ELK1 (Homo sapiens, UniProt P19419 1-428); settings: protein: recombinant; tags: N-terminal GST; dsDNA, one strand shown
# T2 sequence: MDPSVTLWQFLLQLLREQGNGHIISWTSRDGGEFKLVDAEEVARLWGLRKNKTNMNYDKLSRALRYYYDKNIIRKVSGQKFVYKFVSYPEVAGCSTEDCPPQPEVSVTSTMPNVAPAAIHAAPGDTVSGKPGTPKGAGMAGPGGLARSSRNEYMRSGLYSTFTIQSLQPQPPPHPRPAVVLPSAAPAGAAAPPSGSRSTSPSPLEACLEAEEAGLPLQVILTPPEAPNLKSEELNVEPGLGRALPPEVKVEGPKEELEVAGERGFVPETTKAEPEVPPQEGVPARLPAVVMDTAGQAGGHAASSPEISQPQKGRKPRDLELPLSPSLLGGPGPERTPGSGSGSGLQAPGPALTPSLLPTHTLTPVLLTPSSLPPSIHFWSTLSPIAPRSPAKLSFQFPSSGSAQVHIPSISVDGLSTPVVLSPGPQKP
# How it was run: as §1
# GABPA = target: T3, GABPA (Homo sapiens, UniProt Q06546 1-454); settings: protein: recombinant; tags: N-terminal GST; dsDNA, one strand shown
# T3 sequence: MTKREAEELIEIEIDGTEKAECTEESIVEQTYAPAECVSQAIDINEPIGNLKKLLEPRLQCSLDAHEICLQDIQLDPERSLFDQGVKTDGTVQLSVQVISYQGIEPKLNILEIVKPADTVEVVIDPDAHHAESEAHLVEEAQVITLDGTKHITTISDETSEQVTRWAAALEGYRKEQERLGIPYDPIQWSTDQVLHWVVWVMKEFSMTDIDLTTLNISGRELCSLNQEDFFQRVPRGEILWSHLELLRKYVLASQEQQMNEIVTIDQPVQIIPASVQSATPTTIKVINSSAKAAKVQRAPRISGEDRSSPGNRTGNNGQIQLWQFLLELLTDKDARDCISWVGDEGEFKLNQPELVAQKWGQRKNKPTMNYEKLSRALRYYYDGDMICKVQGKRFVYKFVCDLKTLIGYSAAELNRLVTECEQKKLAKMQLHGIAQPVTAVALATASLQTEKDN
# How it was run: as §1
# ERG = target: T4, ERG (Homo sapiens, UniProt P11308 1-479); settings: protein: recombinant; tags: N-terminal GST; dsDNA, one strand shown
# T4 sequence: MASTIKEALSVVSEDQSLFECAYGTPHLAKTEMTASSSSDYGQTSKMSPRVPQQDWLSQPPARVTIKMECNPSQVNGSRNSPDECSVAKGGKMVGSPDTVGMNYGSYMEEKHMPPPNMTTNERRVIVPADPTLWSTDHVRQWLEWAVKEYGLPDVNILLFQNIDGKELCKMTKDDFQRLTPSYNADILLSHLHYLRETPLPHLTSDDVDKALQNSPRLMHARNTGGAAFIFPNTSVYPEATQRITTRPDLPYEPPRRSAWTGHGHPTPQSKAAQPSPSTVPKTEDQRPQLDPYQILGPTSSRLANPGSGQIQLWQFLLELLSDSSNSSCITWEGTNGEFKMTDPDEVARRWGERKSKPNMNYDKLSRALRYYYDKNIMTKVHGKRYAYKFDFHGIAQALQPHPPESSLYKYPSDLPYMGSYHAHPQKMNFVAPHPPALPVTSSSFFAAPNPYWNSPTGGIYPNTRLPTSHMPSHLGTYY
# How it was run: as §1
# ELF1 = ELF1 (Homo sapiens, UniProt P32519 1-619); settings: protein: recombinant; tags: N-terminal GST; dsDNA, one strand shown
# How it was run: as §1
# EHF = target: T5, EHF (Homo sapiens, UniProt Q9NZC4 1-300); settings: protein: recombinant; tags: N-terminal GST; dsDNA, one strand shown
# T5 sequence: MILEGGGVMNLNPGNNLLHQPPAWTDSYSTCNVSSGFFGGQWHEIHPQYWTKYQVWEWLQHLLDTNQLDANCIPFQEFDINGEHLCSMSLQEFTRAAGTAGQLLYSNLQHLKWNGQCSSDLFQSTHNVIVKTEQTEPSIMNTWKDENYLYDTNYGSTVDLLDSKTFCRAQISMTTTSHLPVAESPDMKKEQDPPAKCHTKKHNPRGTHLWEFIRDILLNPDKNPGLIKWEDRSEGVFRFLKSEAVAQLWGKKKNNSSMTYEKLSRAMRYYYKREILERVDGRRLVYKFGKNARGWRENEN
# How it was run: as §1
# SPI1 = SPI1 (Homo sapiens, UniProt P17947 1-270); settings: protein: recombinant; tags: N-terminal GST; dsDNA, one strand shown
# How it was run: as §1
# SPIB = SPIB (Homo sapiens, UniProt Q01892 1-262); settings: protein: recombinant; tags: N-terminal GST; dsDNA, one strand shown
# How it was run: as §1
# ELK3 = target: T6, ELK3 (Homo sapiens, UniProt P41970 1-407); settings: protein: recombinant; tags: N-terminal GST; dsDNA, one strand shown
# T6 sequence: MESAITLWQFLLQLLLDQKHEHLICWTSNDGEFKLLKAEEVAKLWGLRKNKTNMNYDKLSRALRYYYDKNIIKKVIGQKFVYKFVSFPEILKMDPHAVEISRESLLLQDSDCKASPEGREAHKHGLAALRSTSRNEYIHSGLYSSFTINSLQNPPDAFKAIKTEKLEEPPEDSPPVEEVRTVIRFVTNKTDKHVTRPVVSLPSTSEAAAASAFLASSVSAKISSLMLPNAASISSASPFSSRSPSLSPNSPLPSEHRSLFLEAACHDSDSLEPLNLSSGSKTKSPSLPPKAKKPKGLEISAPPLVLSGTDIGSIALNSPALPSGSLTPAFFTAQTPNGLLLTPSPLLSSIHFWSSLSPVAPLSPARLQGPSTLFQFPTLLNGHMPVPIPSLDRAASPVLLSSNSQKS
# How it was run: as §1
# FEV = target: T7, FEV (Homo sapiens, UniProt Q99581 1-238); settings: protein: recombinant; tags: N-terminal GST; dsDNA, one strand shown
# T7 sequence: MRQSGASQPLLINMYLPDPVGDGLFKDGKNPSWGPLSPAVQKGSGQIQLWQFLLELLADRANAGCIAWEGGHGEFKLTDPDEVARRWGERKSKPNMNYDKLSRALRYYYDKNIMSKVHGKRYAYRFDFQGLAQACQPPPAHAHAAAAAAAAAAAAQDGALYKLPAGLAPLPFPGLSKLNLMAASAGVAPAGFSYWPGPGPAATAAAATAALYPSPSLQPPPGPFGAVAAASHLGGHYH
# How it was run: as §1
# ETV5 = ETV5 (Homo sapiens, UniProt P41161 1-510); settings: protein: recombinant; tags: N-terminal GST; dsDNA, one strand shown
# How it was run: as §1
# HSF1 = HSF1 (Homo sapiens, UniProt Q00613 1-529); settings: protein: recombinant; tags: N-terminal GST; chain copies: 3; dsDNA, one strand shown
# How it was run: as §1
# SPIC = target: T8, SPIC (Homo sapiens, UniProt Q8N5J4 1-248); settings: protein: recombinant; tags: N-terminal GST; dsDNA, one strand shown
# T8 sequence: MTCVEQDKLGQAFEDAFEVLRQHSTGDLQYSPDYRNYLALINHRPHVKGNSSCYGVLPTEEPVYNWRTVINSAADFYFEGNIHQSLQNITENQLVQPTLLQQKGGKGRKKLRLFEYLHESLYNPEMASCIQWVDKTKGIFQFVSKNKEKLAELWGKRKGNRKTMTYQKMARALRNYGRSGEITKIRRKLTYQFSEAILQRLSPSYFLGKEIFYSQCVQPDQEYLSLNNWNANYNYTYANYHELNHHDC
# How it was run: as §1
# ELF4 = ELF4 (Homo sapiens, UniProt Q99607 1-663); settings: protein: recombinant; tags: N-terminal GST; dsDNA, one strand shown
# How it was run: as §1
# ELK4 = target: T9, ELK4 (Homo sapiens, UniProt P28324-2 1-405); settings: protein: recombinant; tags: N-terminal GST; dsDNA, one strand shown
# T9 sequence: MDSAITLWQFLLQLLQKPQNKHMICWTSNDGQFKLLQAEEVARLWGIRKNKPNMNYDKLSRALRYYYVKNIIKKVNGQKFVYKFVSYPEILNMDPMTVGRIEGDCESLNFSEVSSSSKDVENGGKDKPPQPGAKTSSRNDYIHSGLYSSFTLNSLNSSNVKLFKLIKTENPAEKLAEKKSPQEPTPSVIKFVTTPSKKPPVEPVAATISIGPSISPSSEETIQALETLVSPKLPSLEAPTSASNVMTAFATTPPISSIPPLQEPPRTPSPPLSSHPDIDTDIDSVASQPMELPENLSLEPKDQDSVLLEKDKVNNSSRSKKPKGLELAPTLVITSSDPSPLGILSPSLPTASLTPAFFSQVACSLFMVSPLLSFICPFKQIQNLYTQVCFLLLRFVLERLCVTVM
# How it was run: as §1
# ETV2 = target: T10, ETV2 (Homo sapiens, UniProt O00321 1-342); settings: protein: recombinant; tags: N-terminal GST; dsDNA, one strand shown
# T10 sequence: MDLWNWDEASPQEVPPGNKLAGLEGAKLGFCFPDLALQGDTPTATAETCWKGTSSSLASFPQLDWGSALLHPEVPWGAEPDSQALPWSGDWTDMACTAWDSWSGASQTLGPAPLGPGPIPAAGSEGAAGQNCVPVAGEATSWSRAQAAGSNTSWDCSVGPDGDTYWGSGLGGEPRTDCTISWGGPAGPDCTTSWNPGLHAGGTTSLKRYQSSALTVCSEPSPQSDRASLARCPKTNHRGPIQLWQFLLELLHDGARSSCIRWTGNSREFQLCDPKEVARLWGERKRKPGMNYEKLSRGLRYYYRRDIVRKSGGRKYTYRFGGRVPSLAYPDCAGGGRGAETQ
# How it was run: as §1
# ELF3 = target: T11, ELF3 (Homo sapiens, UniProt P78545 1-371); settings: protein: recombinant; tags: N-terminal GST; dsDNA, one strand shown
# T11 sequence: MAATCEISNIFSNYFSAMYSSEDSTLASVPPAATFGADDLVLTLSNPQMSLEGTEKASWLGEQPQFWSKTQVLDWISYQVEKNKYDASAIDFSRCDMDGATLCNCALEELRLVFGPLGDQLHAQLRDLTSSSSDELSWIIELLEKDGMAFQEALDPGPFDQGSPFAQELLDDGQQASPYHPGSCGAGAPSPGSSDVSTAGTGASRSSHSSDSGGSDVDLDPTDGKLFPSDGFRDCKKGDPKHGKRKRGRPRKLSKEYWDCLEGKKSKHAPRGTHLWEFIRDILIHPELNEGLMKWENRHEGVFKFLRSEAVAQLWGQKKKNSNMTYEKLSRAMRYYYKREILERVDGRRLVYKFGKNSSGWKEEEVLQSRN
# How it was run: as §1
# CRX = CRX (Homo sapiens, UniProt O43186 1-299); settings: protein: recombinant; tags: N-terminal GST; dsDNA, one strand shown
# How it was run: as §1
# ETV1 = ETV1 (Homo sapiens, UniProt P50549 1-477); settings: protein: recombinant; tags: N-terminal GST; dsDNA, one strand shown
# How it was run: as §1
# Sequence of ELF4 (Q99607 whole entry): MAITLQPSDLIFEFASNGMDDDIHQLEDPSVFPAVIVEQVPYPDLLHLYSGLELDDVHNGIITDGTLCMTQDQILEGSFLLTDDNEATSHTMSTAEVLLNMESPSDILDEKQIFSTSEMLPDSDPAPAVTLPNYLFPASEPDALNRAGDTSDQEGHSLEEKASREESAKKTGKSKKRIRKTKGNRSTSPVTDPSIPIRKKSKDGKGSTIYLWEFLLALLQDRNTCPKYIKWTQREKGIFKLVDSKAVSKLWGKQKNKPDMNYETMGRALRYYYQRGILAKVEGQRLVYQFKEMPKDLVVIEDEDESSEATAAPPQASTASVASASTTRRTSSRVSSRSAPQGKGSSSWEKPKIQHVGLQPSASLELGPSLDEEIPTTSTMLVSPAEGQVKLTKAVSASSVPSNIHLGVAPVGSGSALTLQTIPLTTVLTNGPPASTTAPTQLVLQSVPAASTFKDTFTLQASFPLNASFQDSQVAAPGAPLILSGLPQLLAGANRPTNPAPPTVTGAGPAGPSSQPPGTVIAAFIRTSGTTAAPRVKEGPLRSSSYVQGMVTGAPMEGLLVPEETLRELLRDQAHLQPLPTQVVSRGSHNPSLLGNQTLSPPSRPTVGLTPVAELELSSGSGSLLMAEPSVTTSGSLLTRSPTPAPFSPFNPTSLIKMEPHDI
# Sequence of CRX (O43186 whole entry): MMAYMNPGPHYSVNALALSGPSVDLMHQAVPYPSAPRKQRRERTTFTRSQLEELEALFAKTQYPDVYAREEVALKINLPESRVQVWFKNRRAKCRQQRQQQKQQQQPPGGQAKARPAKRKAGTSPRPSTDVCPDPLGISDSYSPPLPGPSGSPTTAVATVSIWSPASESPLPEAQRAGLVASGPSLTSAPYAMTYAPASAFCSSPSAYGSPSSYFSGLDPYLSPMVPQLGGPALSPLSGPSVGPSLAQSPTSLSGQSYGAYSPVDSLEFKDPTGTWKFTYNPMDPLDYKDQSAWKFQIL
# Sequence of HSF1 (Q00613 whole entry): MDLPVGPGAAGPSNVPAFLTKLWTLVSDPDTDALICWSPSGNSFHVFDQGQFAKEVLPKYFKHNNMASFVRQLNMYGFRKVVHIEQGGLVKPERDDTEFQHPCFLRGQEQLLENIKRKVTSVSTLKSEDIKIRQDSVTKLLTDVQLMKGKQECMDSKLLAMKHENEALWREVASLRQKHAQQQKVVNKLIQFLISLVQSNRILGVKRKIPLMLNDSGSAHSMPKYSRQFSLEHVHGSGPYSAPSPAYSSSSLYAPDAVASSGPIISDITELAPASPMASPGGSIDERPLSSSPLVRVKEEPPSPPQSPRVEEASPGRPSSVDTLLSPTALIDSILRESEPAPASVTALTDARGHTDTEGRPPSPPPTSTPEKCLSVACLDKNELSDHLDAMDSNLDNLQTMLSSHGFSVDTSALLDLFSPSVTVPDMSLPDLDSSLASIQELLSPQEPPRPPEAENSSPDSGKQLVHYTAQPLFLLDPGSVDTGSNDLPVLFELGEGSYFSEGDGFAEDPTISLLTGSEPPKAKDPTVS
# Sequence of SPIB (Q01892 whole entry): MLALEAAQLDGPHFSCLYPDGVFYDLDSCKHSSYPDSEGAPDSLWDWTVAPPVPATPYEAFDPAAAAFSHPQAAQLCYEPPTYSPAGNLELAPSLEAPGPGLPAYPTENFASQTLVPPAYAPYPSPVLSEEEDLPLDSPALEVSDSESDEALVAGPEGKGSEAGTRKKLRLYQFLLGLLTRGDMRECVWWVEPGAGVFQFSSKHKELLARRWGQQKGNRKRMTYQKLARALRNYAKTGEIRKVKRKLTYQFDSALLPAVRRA
# Sequence of ETV5 (P41161 whole entry): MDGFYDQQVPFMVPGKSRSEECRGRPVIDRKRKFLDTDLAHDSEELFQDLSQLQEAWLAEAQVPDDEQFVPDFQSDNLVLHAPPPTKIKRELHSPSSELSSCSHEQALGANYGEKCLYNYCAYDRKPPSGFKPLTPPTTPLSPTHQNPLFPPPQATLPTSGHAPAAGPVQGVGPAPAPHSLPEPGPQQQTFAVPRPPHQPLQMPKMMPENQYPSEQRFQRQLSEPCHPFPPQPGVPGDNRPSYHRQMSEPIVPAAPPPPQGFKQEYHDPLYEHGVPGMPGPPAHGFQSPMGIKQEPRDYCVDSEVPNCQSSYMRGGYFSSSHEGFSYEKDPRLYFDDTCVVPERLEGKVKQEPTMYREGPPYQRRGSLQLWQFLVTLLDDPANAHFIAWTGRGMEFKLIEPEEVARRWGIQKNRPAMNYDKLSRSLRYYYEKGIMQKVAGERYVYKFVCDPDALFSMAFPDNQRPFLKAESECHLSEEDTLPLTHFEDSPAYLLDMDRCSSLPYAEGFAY
# Sequence of ELF1 (P32519 whole entry): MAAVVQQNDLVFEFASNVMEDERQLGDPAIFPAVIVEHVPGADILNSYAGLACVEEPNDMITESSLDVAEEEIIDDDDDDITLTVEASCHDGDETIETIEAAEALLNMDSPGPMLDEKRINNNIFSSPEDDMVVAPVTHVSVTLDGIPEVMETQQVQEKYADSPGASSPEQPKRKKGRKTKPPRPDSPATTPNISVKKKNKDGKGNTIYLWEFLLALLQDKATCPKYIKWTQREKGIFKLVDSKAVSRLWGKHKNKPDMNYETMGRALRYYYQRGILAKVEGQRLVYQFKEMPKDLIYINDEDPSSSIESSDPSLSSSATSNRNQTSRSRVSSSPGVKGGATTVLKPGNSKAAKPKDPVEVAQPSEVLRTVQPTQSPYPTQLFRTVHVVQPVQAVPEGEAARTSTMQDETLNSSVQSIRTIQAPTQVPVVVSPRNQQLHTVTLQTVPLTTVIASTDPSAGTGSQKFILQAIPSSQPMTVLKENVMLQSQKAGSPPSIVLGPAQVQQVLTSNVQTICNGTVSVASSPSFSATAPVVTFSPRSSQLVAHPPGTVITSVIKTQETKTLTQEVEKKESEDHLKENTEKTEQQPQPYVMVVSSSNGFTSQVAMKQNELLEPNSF
# Sequence of ETV1 (P50549 whole entry): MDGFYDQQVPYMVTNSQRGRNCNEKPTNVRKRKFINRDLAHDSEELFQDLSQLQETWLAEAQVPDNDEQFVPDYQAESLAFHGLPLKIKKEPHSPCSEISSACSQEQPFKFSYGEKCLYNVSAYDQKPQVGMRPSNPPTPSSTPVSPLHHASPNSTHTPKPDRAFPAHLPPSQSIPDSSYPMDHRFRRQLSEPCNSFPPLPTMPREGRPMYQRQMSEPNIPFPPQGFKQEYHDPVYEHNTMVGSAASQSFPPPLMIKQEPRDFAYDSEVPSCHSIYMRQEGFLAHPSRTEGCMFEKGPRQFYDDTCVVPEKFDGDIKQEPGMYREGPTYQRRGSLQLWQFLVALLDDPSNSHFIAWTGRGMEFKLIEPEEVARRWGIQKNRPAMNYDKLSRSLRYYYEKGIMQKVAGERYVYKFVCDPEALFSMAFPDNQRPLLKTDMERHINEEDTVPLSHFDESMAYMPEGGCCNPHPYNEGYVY
sequence,measurement,setting,value
GAACTA,binding signal,FLI1,"1.39 fold enrichment (6-mer frequency, TF over GST control)"
same,binding signal,ELK1,"1.39 fold enrichment (6-mer frequency, TF over GST control)"
same,binding signal,GABPA,"1.34 fold enrichment (6-mer frequency, TF over GST control)"
same,binding signal,ERG,"1.32 fold enrichment (6-mer frequency, TF over GST control)"
same,binding signal,ELF1,"1.3 fold enrichment (6-mer frequency, TF over GST control)"
same,binding signal,EHF,"1.37 fold enrichment (6-mer frequency, TF over GST control)"
same,binding signal,SPI1,"1.41 fold enrichment (6-mer frequency, TF over GST control)"
same,binding signal,SPIB,"1.32 fold enrichment (6-mer frequency, TF over GST control)"
same,binding signal,ELK3,"1.37 fold enrichment (6-mer frequency, TF over GST control)"
same,binding signal,FEV,"1.25 fold enrichment (6-mer frequency, TF over GST control)"
same,binding signal,ETV5,"1.33 fold enrichment (6-mer frequency, TF over GST control)"
same,binding signal,HSF1,"1.32 fold enrichment (6-mer frequency, TF over GST control)"
same,binding signal,SPIC,"1.48 fold enrichment (6-mer frequency, TF over GST control)"
same,binding signal,ELF4,"1.21 fold enrichment (6-mer frequency, TF over GST control)"
same,binding signal,ELK4,"1.25 fold enrichment (6-mer frequency, TF over GST control)"
same,binding signal,ETV2,"1.31 fold enrichment (6-mer frequency, TF over GST control)"
same,binding signal,ELF3,"1.23 fold enrichment (6-mer frequency, TF over GST control)"
same,binding signal,CRX,"1.13 fold enrichment (6-mer frequency, TF over GST control)"
same,binding signal,ETV1,"1.37 fold enrichment (6-mer frequency, TF over GST control)"
